# Test system: Bacillus 1 (Bacillus foraminis)
# Test: relative growth (AUC of 72 h growth curve relative to DMSO control, dAUC) (ratio); higher = more growth (less inhibition), active = hit call of the paper
# Settings: 20 µM;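 active = growth AUC significantly below the DMSO wells by Dunnett test; inactive = the rest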
# Experimental: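 Environmental bacterial isolates (Iceland stream sediment and Silwood Park soil) and whole stream-sediment communities were grown in LB from a 1:100 dilution with each pesticide at 20 µM (1% DMSO). A600 was read hourly for 72 h and the area under a spline-fitted growth curve (AUC) was computed. dAUC is the mean AUC of 3 biological replicates divided by the mean AUC of the DMSO controls. Significance was tested by Dunnett's test against the DMSO control.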
row,SMILES,relative growth
1,O=[N+]([O-])c1cc(C(F)(F)F)c(Cl)c([N+](=O)[O-])c1Nc1ncc(C(F)(F)F)cc1Cl,0.0375 (active)
2,CC[C@H](C)C1O[C@]2(C=C[C@@H]1C)C[C@@H]1C[C@@H](C/C=C(\C)[C@@H](O[C@H]3C[C@H](OC)[C@@H](O[C@H]4C[C@H](OC)[C@H](NC)[C@H](C)O4)[C@H](C)O3)[C@@H](C)/C=C/C=C3\CO[C@@H]4[C@H](O)C(C)=C[C@@H](C(=O)O1)[C@]34O)O2 (stereo not given in full),0.928 (inactive)
3,Cc1cc(C(C#N)c2ccc(Cl)cc2)c(Cl)cc1NC(=O)c1cc(I)cc(I)c1O (stereo not given),0.695 (inactive)
4,Cc1cc(C)c(C2=C(OC(=O)CC(C)(C)C)C3(CCCC3)OC2=O)c(C)c1,0.993 (inactive)
5,CC1(C)C(C(=O)OC(C#N)c2cccc(Oc3ccccc3)c2)C1(C)C (stereo not given),0.917 (inactive)
6,OC(Cn1cncn1)(c1ccc(F)cc1)c1ccccc1F (stereo not given),1.07 (inactive)
7,CC[C@H](C)[C@H]1O[C@]2(C=C[C@@H]1C)C[C@@H]1C[C@@H](C/C=C(\C)[C@@H](O[C@H]3C[C@H](OC)[C@@H](O[C@H]4C[C@H](OC)[C@@H](O)[C@H](C)O4)[C@H](C)O3)[C@@H](C)/C=C/C=C3\CO[C@@H]4[C@H](O)C(C)=C[C@@H](C(=O)O1)[C@]34O)O2.CO[C@H]1C[C@H](O[C@H]2[C@H](C)O[C@@H](O[C@@H]3/C(C)=C/C[C@@H]4C[C@@H](C[C@]5(C=C[C@H](C)[C@@H](C(C)C)O5)O4)OC(=O)[C@@H]4C=C(C)[C@@H](O)[C@H]5OC/C(=C\C=C\[C@@H]3C)[C@]54O)C[C@@H]2OC)O[C@@H](C)[C@@H]1O,0.944 (inactive)
8,COc1cc(OC)nc(NC(=O)NS(=O)(=O)c2ncccc2C(=O)N(C)C)n1,1.08 (inactive)
9,COc1ncc(F)c2nc(S(=O)(=O)Nc3c(F)cccc3F)nn12,1.06 (inactive)
10,CNC(=O)Oc1cccc2ccccc12,1.05 (inactive)
11,N#Cc1cc(Br)c(O)c(Br)c1,0.916 (inactive)
12,CCc1cnc(C2=NC(C)(C(C)C)C(=O)N2)c(C(=O)O)c1 (stereo not given),1.11 (inactive)
13,CCC(CC)Nc1c([N+](=O)[O-])cc(C)c(C)c1[N+](=O)[O-],0.931 (inactive)
14,COc1ccc(C(=CC(=O)N2CCOCC2)c2ccc(Cl)cc2)cc1OC (mixture of isomers),0.924 (inactive)
15,COP(=S)(OC)Oc1nc(Cl)c(Cl)cc1Cl,1.08 (inactive)
16,O=C(O)CNCP(=O)(O)O,1.04 (inactive)
17,CC(C1CC1)C(O)(Cn1cncn1)c1ccc(Cl)cc1 (stereo not given),1.09 (inactive)
18,C[C@@H]1[C@@H](c2ccc(Cl)cc2)SC(=O)N1C(=O)NC1CCCCC1,1.06 (inactive)
19,CC(C)(C)C(O)(CCc1ccc(Cl)cc1)Cn1cncn1 (stereo not given),0.924 (inactive)
20,COC(=O)N(OC)c1ccccc1COc1ccn(-c2ccc(Cl)cc2)n1,1.06 (inactive)

row,SMILES,relative growth
1,CCCCC(C#N)(Cn1cncn1)c1ccc(Cl)cc1 (stereo not given),0.889 (inactive)
2,COP(=O)(OC)OC=C(Cl)Cl,0.941 (inactive)
3,CCOP(=S)(OCC)Oc1nc(Cl)c(Cl)cc1Cl,1.07 (inactive)
4,O=C1C2CC=CCC2C(=O)N1SC(Cl)(Cl)Cl (stereo not given),0.939 (inactive)
5,CC(COc1ccc(Oc2ccccc2)cc1)Oc1ccccn1 (stereo not given),1.07 (inactive)
6,CCCN(CCC)C(=O)SCc1ccccc1,0.998 (inactive)
7,CC(C)N1C(=O)c2ccccc2NS1(=O)=O,1.01 (inactive)
8,CSc1nnc(C(C)(C)C)c(=O)n1N,0.94 (inactive)
9,CNC(=O)Oc1cccc(/N=C/N(C)C)c1,0.983 (inactive)
10,COC(=O)c1ccccc1S(=O)(=O)NC(=O)Nc1nc(C)nc(OC)n1,1.05 (inactive)
11,CCCCN(CCCC)SN(C)C(=O)Oc1cccc2c1OC(C)(C)C2,1.03 (inactive)
12,CCNC(=O)NC(=O)/C(C#N)=N/OC,1.04 (inactive)
13,O=C(NCCc1ncc(C(F)(F)F)cc1Cl)c1ccccc1C(F)(F)F,0.999 (inactive)
14,CNC(=O)CSP(=S)(OC)OC,0.911 (inactive)
15,CCc1nn(C)c(C(=O)NCc2ccc(Oc3ccc(C)cc3)cc2)c1Cl,1.05 (inactive)
16,CC1(C(=O)Nc2ccc(O)c(Cl)c2Cl)CCCCC1,1.01 (inactive)
17,Fc1ccc([C@]2(Cn3cncn3)O[C@H]2c2ccccc2Cl)cc1 (racemic),0.994 (inactive)
18,CC[C@H]1CCC[C@H](O[C@H]2CC[C@H](N(C)C)[C@@H](C)O2)[C@@H](C)C(=O)C2=C[C@@H]3[C@@H](C=C(C)[C@@H]4C[C@@H](O[C@@H]5O[C@@H](C)[C@H](OC)[C@@H](OC)[C@H]5OC)C[C@@H]34)[C@@H]2CC(=O)O1.CC[C@H]1CCC[C@H](O[C@H]2CC[C@H](N(C)C)[C@@H](C)O2)[C@@H](C)C(=O)C2=C[C@H]3[C@@H]4C[C@H](O[C@@H]5O[C@@H](C)[C@H](OC)[C@@H](OC)[C@H]5OC)C[C@H]4C=C[C@H]3C2CC(=O)O1,1.04 (inactive)
19,CS(=O)(=O)c1cc(C(F)(F)F)ccc1C(=O)c1cnoc1C1CC1,1.02 (inactive)
20,CCSC(C)CC1CC(=O)C(/C(CC)=N/OC/C=C/Cl)=C(O)C1 (mixture of isomers),1.06 (inactive)

# Reference: the supplement of paper PMC12067926
